# Screening results (PubChem)
# ARNT TACC3 PPI = disruptors of human ARNT/TACC3 interaction | AID 623870 | AlphaScreen His-ARNT PAS-B/GST-TACC3 binding, luminescence; TACC3 fragment carries E629A point mutation | 390,000 tested, 0.66% active | inhibition, % at 9.99 µM | Q9Y6A5;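 active = mean inhibition of replicates at least 50% and at least half of replicates each reaching 50%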;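 also: 0% = complete ARNT plus TACC3 wells and 100% = ARNT alone without TACC3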
# PfHsp90 set2 = reduces growth (ATP signal) of yeast expressing P. falciparum Hsp90; S. cerevisiae expressing PfHsp90, BacTiter-Glo ATP, 48 h; yeast lacking PDR1 and PDR3 efflux regulators; inhibition, % at 9.4 µM; 310,000 tested, 0.32% active; AID 504621;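 active = every replicate shows inhibition above about 80%, whatever the replicate mean, limit read from the data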;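 also: 0% = DMSO neutral controls and 100% = 20 µM radicicol positive controls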
# SIRT5 inh = inhibitors of human sirtuin-5 desuccinylase | Q9NXA8 | Purified SirT5, succinyl-peptide AMC, trypsin-coupled fluorescence | inhibition, % at 15 µM | 330,000 tested, 1.1% active; in the data active = inhibition above about 15%
# Target sequence (Q9NXA8 whole entry, looked up): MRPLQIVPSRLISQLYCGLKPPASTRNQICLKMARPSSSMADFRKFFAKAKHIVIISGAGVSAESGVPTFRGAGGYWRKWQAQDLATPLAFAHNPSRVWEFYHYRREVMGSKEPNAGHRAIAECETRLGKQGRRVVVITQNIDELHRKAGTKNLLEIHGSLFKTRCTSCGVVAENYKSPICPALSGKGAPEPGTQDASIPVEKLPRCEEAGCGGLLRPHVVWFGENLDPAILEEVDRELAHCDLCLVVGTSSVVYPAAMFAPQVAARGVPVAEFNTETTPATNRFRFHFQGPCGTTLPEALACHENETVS
# Casp6 inh = caspase-6 (human) enzyme inhibition. P55212. purified caspase-6, Z-VEID-R110 cleavage fluorescence. inhibition, % at 12.5 µM. 350,000 tested, 0.53% active. AID 686996;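 active = mean inhibition across replicates at least about 35%, with every replicate also reaching that limit, limit read from the data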;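 also: 0% = median of neutral control wells and 100% = no fluorescence left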
# Target sequence (P55212 24-179 limits assumed): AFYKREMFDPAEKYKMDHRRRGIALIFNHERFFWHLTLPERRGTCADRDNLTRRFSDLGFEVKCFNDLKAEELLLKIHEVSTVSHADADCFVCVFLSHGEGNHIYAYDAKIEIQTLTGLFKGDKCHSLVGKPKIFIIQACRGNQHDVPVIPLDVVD
# Target sequence (P55212 194-293 limits assumed): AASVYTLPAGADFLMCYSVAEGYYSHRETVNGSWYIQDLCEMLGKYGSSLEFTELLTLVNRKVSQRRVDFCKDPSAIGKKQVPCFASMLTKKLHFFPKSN
# NSD2 inh = inhibitors of human histone methyltransferase NSD2; O96028; 310,000 tested, 0.54% active; inhibition, % at 12.5 µM; NSD2 peptide methylation, AlphaScreen, 120 min; AID 743445; in the data active = inhibition above about 50%
# Active calls of the source: *; / = not tested or not shown; ! = not confirmed by another sample. Rows were chosen to be rich in hits. Some 2.1% of all compounds tested hit in one or more screens of this group.
SMILES,ARNT TACC3 PPI,PfHsp90 set2,SIRT5 inh,Casp6 inh,NSD2 inh
O=C(C[C@@H]1C[C@H]2c3cc(NC(=O)c4cccnc4)ccc3O[C@H]2[C@H](CO)O1)NC1CCCC1,/,/,-4.6,1.7,/
COc1ccc(N=C2S/C(=C\c3ccc(OCC(=O)O)cc3)C(=O)N2CCc2c[nH]c3ccccc23)cc1,18.1,-53.2,49.8*,82.5*,/
Cc1ccc(S(=O)(=O)Nc2ccc3c(c2)C(=O)N([C@H](C)CO)C[C@H](C)[C@H](CN(C)C(=O)Nc2ccccc2)OCCCC[C@H](C)O3)cc1,-0.1,/,6.1,-2.4,/
CCN(CC)c1ccc(/C=N/NC(=S)NC)c(O)c1,59.6*,-4.2,-3.6,6.0,11.4
C[C@H]1CN([C@@H](C)CO)C(=O)c2cc(C#Cc3ccccc3F)cnc2O[C@H]1CN(C)C(=O)c1ccc2c(c1)OCO2,-1.5,/,2.4,3.7,/
CNC(=O)C[C@H]1CC[C@H]2[C@@H](COC[C@@H](O)CN2C(=O)c2ccc3c(c2)OCO3)O1,-7.3,/,-0.1,-0.1,/
O=C(CNC(=O)Cc1ccccc1)NCC(=O)N1CCCCC1,0.3,2.1,-3.0,-0.8,-0.1
C/C(=N\NC(=O)c1cc2ccccc2cc1O)c1ccccn1,69.2*,92.3*,1.8,0.5,/
C[C@@H]1CN([C@@H](C)CO)S(=O)(=O)c2ccc(C#Cc3ccccc3F)cc2O[C@@H]1CN(C)C(=O)c1ccc2c(c1)OCO2,10.1,/,25.8*,-3.1,/
COc1ccc(CC(=O)NC(C)c2nnc(SCC(=O)c3ccc(OC)cc3)n2C)cc1 (centres undefined),0.0,/,-1.8,-2.5,-2.4
Cc1cccc(-c2ccc([C@@H]3[C@@H](CO)N4CCCCN(S(=O)(=O)c5ccccc5F)C[C@H]34)cc2)c1,33.6,/,21.3*,-5.4,/
CC1=C/C(=N\OS(=O)(=O)c2ccccc2)C(C(C)C)=CC1=O,7.8,103.7*,/,/,3.6
O=C(CCN1C(=O)/C(=C/c2ccco2)SC1=S)Nc1ccc(O)cc1C(=O)O,10.1,-25.1,48.1*,69.9*,25.8
CC1(C(=O)NS(=O)(=O)c2ccccc2Cl)CCN1C(=O)Cc1cccc2ccccc12 (centres undefined),/,/,30.0*,2.5,-2.4
O=C(/C=C/c1cccs1)Nc1ccncc1,-2.7,8.8,35.1*,-1.1,2.4
O=C(CC1C(=O)NCCN1CCCc1ccccc1)NCCc1ccccc1Cl (centres undefined),4.1,2.1,15.4*,-1.2,2.2
Cc1ccccc1-c1ccc([C@H]2[C@@H](CO)N3C(=O)CN(C(=O)Nc4ccc(F)cc4)C[C@@H]23)cc1,/,/,-4.3,-0.3,/
CC(C)CC1C(=O)N(Cc2cn(CC3CCCCC3)nn2)CCS(=O)(=O)N1Cc1ccc(-c2ccc(Cl)c(Cl)c2)cc1 (centres undefined),/,/,19.1*,-2.5,/
O=C(Nc1nc(-c2ccco2)c(-c2ccco2)s1)c1c(F)cccc1Cl,4.3,-17.9,-2.5,75.4*,4.7
C[C@@H]1CN([C@H](C)CO)S(=O)(=O)c2ccc(C3=CCCCC3)cc2O[C@@H]1CN(C)Cc1ccccc1F,-0.3,/,0.8,2.8,/
Cc1cc(C)n(C(=O)CNC(=O)c2cccs2)n1,/,11.2,23.3*,3.1,-3.3
O=C(NCC1CC1)[C@@H]1[C@@H](CO)[C@@H]2Cn3c(ccc(-c4ccccc4)c3=O)[C@@H]2N1Cc1cocn1,-3.8,/,-6.0,-1.1,/
COc1ccccc1NC(=O)N(C)C[C@H]1Oc2cc(Br)ccc2S(=O)(=O)N([C@@H](C)CO)C[C@@H]1C,5.8,/,0.2,-1.9,/
CCC(C)[C@@H](NC(=O)OC(C)(C)C)c1nnc(S(=O)(=O)Cc2cccc(C)c2)o1 (some centres undefined),-0.1,121.3*,/,/,1.3
COc1ccccc1C(c1nnnn1C(C)(C)C)N1CCN(Cc2ccncc2)CC1 (centres undefined),-1.3,25.0,/,/,0.9
SMILES,ARNT TACC3 PPI,PfHsp90 set2,SIRT5 inh,Casp6 inh,NSD2 inh
COC(=O)c1ccc(/C=N\N2CCN(Cc3ccc(C)cc3)CC2)cc1,6.8,12.5,-0.9,-6.9,1.0
Cc1ccc(SCC(=O)Nc2nnc(-c3ccco3)o2)cc1,47.7*,28.0,-0.3,-2.5,-1.4
C[C@H](CO)N1C[C@H](C)[C@H](CN(C)C(=O)Nc2cccc(F)c2)Oc2ncc(C3=CCCC3)cc2C1=O,-3.1,/,-2.7,-1.1,/
Nc1ccc(N2CCCCC2)c2nonc12,40.6,2.9,0.5,17.7,82.6*
CCCCC(=O)NC(c1ccccc1Cl)c1ccc2cccnc2c1O (centres undefined),5.9,57.8,0.1,1.6,/
COc1ccc(S(=O)(=O)N(C)C[C@H]2Oc3cc(C#CC4CCCC4)ccc3S(=O)(=O)N([C@@H](C)CO)C[C@@H]2C)cc1,-3.4,/,24.6*,-6.3,/
COc1ccc(C(=O)Nc2nnc(CC(=O)N/N=C/c3ccc(O)cc3O)s2)cc1,/,-8.6,16.8*,0.8,-1.5
COc1ccccc1NC(=O)Nc1ccc2c(c1)C(=O)N(C)C[C@H](OC)[C@@H](C)CN(C)[C@@H](C)CO2,-7.7,/,5.9,/,/
C[C@H](O)C#Cc1ccc2c(c1)O[C@@H](CN(C)Cc1ccncc1)[C@H](C)CN([C@H](C)CO)S2(=O)=O,0.7,/,1.4,4.9,/
CCN1CCN(C2=C(NS(=O)(=O)c3ccc(Br)cc3)C(=O)c3ccccc3C2=O)CC1,40.3,25.7,3.7,68.5*,90.4*
Cc1cc(NC(=O)CSc2nnc3ccc(-c4ccccc4)nn23)no1,/,/,25.6*,-3.1,-2.4
COc1cc2ccnc(C=NO)c2cc1OC,/,/,/,-2.2,-2.6
CCOC(=O)[C@]12CCCC=C1N(Cc1ccccc1)C(=O)[C@H](CC(=O)NCC13CC4CC(CC(C4)C1)C3)C2,/,/,0.6,-2.1,/
C[C@H]1CCCCO[C@@H](CN(C)Cc2ccc(C(F)(F)F)cc2)[C@@H](C)CN([C@@H](C)CO)C(=O)c2cc(NS(C)(=O)=O)ccc2O1,11.1,/,/,/,/
C[C@@H]1CN([C@H](C)CO)C(=O)Cc2cc(NC(=O)C3CC3)ccc2O[C@@H]1CN(C)CC1CCCCC1,1.5,/,-1.3,/,/
Oc1c(CNc2ccccc2)cc(COCc2ccccc2)c2cccnc12,57.2*,-64.7,-2.7,2.0,/
COCCN(C(=O)CNC(=O)c1ccco1)C(C(=O)NC1CCCC1)c1ccccc1 (centres undefined),0.3,9.2,-0.3,-3.8,3.4
C[C@H](CO)N1C[C@H](C)[C@H](CN(C)C(=O)Cc2ccccn2)Oc2ncc(C#CC3CC3)cc2C1=O,-11.5,/,-3.6,-0.9,/
CCCNC(=O)C[C@@H]1CC[C@@H]2[C@H](COC[C@H](O)CN2C(=O)Nc2cccc(Cl)c2)O1,-1.8,/,3.4,-1.3,/
O=C(O)c1cc(O)c2c(c1)[C@H]([C@H]1c3cc(C(=O)O)cc(O)c3C(=O)c3c(O[C@@H]4O[C@H](CO)[C@@H](O)[C@H](O)[C@H]4O)cccc31)c1cccc(OC3O[C@H](CO)[C@@H](O)[C@H](O)[C@H]3O)c1C2=O (some centres undefined),7.8,4.1,3.7,82.8*,/
Cc1nnc(NC(=O)CSc2ccc(-c3ccco3)nn2)s1,11.9,11.2,-7.6,35.4*,9.7
COc1cccc(S(=O)(=O)N[C@H]2CC[C@@H](CC(=O)NCc3ccc(F)cc3)O[C@H]2CO)c1,9.5,/,1.7,-0.6,/
